cytoskel mod – alters cytoskeleton assembly in HUVEC cells; 91,000 tested, 0.18% active; HUVEC TNFa F-actin phalloidin imaging, high content; inhibition, % at 2 µM;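 active = inhibition above the batch mean plus 3 SD and confirmed as a hit by visual image inspection, cut at about 30% in these data, passing the limit was not always enough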
E-sel TNF inh – blocks E-selectin expression induced by TNF alpha. HUVEC TNFa-induced E-selectin immunofluorescence, high content. inhibition, % at 2 µM. 120,000 tested, 0.71% active;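 active = inhibition above the batch mean plus 3 SD, and confirmed as a hit on visual image review, cut at about 43% in these data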;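 note: 0% = TNF-stimulated DMSO wells and 100% = unstimulated control wells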
S1P2 ag – agonists of human S1P2 receptor; activation, % at 4.5 µM; 97,000 tested, 0.46% active; S1P2-expressing cell line, agonist reporter read-out; O95136; in the data active = activation above about 16%;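 note: 0% = vehicle low control and 100% = maximal reference agonist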
Target sequence (O95136 whole entry, looked up): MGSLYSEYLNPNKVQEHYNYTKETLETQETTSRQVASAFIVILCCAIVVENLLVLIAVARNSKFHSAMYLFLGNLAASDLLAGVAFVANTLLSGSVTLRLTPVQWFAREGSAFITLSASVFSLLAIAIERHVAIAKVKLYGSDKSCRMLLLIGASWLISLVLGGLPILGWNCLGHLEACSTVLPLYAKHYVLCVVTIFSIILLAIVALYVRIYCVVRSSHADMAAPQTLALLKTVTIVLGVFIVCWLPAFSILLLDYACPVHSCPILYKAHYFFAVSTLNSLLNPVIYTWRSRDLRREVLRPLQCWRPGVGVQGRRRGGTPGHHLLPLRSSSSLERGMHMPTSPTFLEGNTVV
S1P2 blocker – blocks the human S1P2 receptor; cell-based S1P2 antagonist assay, inhibition at 5 uM; inhibition, % at 5 µM; 97,000 tested, 0.21% active; AID 736; in the data active = inhibition above about 45%;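 note: CRE beta-lactamase reporter cells expressing human S1P2 stimulated with S1P; 0% = agonist at EC80 alone and 100% = agonist plus reference antagonist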
HUVEC tox TNFa – HUVEC cytotoxicity counter-screen, TNF alpha stimulated. HUVEC TNFalpha-stimulated, Hoechst cell count, imaging. cell count reduction, % at 2 µM. 93,000 tested, 0.17% active. AID 848;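 active = cell count reduction exceeding the screen mean by over 5 SD, scaled to untreated wells per plate, cut at about 78% in these data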;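 note: cells counted after 24 h of TNF alpha exposure following the 1 h pretreatment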
VCAM1 TNFa inh – reduces TNF alpha induced VCAM1 expression in HUVEC; inhibition, % at 2 µM; 95,000 tested, 0.48% active; HUVEC TNFa-induced VCAM-1 immunofluorescence, high-content imaging; AID 802;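 active = inhibition above the batch mean plus 3 SD, with images confirmed as a hit by eye, cut at about 37% in these data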;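 note: 0% = TNF-stimulated DMSO wells and 100% = unstimulated control wells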
* = called active by the depositor. A selection: hits, their analogues and other compounds. The true share with any hit is near 1.6%.

For CC(=O)c1ccc(NC(=S)N2CC(C)CC(C)C2)cc1 (stereo unspecified) the results were E-sel TNF inh 76.6*.
`C=C1CC2C=C(NC(C)=O)CC(C1)C2` (stereo unspecified) gave cytoskel mod -12.3, S1P2 ag -6.7, S1P2 blocker 15.4, HUVEC tox TNFa 35.3 and VCAM1 TNFa inh -12.4.
CC1=C(C#N)C(NC(=O)c2cccc(Cl)c2)(C(F)(F)F)C(=O)N1 (stereo unspecified) was read as E-sel TNF inh 7.9.
Screening O=C1C[C@@H](c2ccc(O[C@@H]3O[C@H](CO)[C@@H](O)[C@H](O)[C@H]3O)cc2)Oc2cc(O)ccc21 returned E-sel TNF inh -14.2.
`COc1ccc(S(=O)(=O)Nc2ccc(F)c(Cl)c2)cc1OC` gave E-sel TNF inh -7.3.
Screening CC1(C)Oc2ccc3ccc(=O)oc3c2C(N2CCCCC2)C1O (stereo unspecified) returned cytoskel mod 19.6, E-sel TNF inh -9.4, S1P2 ag -4.1, S1P2 blocker 5.9, HUVEC tox TNFa -4.5 and VCAM1 TNFa inh -0.6.
For C=CCn1c(COc2ccc(Cl)cc2)nnc1SCC(=O)N/N=C/c1cccc(O)c1 the results were cytoskel mod 65.6*, E-sel TNF inh -6.7, S1P2 ag -3.2, S1P2 blocker 13.6, HUVEC tox TNFa -28.8 and VCAM1 TNFa inh 5.6.
For COc1ccc(CNC(=O)c2ccc(NC(=O)CC3SC(N4CCCC4)=NC3=O)cc2)cc1 (stereo unspecified) the results were cytoskel mod 13.8, E-sel TNF inh -30.0, S1P2 ag -8.8, S1P2 blocker 3.6, HUVEC tox TNFa -32.2 and VCAM1 TNFa inh -1.4.
Screening O=C(Nc1ccccc1)N(Cc1ccc2c(c1)OCO2)Cc1nc2ccccc2c(=O)[nH]1 returned cytoskel mod -5.6, S1P2 ag 21.0*, S1P2 blocker -8.5, HUVEC tox TNFa -16.7 and VCAM1 TNFa inh -3.1.
`COC(=O)Nc1nc(-c2ccccc2)c(C(=O)c2ccc(Cl)cc2)s1` gave cytoskel mod 4.5, E-sel TNF inh 30.3, S1P2 ag 3.4, S1P2 blocker -41.7, HUVEC tox TNFa -6.5 and VCAM1 TNFa inh 4.6.
For Oc1ccc(N=Nc2n[nH]c(-c3ccc(Cl)cc3)n2)cc1 the results were cytoskel mod 51.5*, E-sel TNF inh -9.9, S1P2 ag -7.1, S1P2 blocker 11.7, HUVEC tox TNFa -18.8 and VCAM1 TNFa inh 11.1.
C=CCc1cccc(/C=N/NC(=O)CNc2ccccc2)c1O was read as cytoskel mod -4.9, E-sel TNF inh -5.6, S1P2 ag -1.4, S1P2 blocker 7.5, HUVEC tox TNFa -2.0 and VCAM1 TNFa inh 10.2.
`O=S(=O)(c1ccc(N2CCC(c3ccc(Cl)cc3)=N2)cc1)N(CCO)CCO` gave cytoskel mod -0.8, E-sel TNF inh 10.5, S1P2 ag 111.0*, S1P2 blocker -207.6, HUVEC tox TNFa 7.5 and VCAM1 TNFa inh 11.1.
`O=C(Nc1cccn2ncnc12)c1ccc(Cl)cc1` gave cytoskel mod 19.3, E-sel TNF inh 43.1*, S1P2 ag -5.0, S1P2 blocker 22.2, HUVEC tox TNFa 11.8 and VCAM1 TNFa inh 13.8.
Screening CC1CCN(S(=O)(=O)c2ccc3c(c2)C(=NO)c2cc(S(=O)(=O)N4CCC(C)CC4)ccc2-3)CC1 returned cytoskel mod -29.4, S1P2 ag -3.2, S1P2 blocker 6.4, HUVEC tox TNFa -6.9 and VCAM1 TNFa inh 9.9.
O=C(Nc1cccc(-c2cn3ccccc3n2)c1)c1cnccn1 was read as cytoskel mod 6.8, E-sel TNF inh -3.2, S1P2 ag 4.0, S1P2 blocker -27.1, HUVEC tox TNFa 19.8 and VCAM1 TNFa inh 48.7.
CC(C)CC(=O)Nc1cc([N+](=O)[O-])ccc1Cl was read as cytoskel mod -21.0, E-sel TNF inh -4.4, S1P2 ag 17.4*, S1P2 blocker 7.0, HUVEC tox TNFa -4.7 and VCAM1 TNFa inh 8.2.
`CC(=O)C(Sc1nn(C)c(=S)s1)C(=O)Nc1ccccc1` (stereo unspecified) gave cytoskel mod 5.7, E-sel TNF inh -2.5, S1P2 ag -4.2, S1P2 blocker 8.8, HUVEC tox TNFa -27.3 and VCAM1 TNFa inh 17.9.
CCN(CC(=O)N1CCCCCC1)S(=O)(=O)c1ccc(Cl)cc1 was read as cytoskel mod -5.5, E-sel TNF inh -19.1, S1P2 ag -6.4, S1P2 blocker 9.9, HUVEC tox TNFa -13.9 and VCAM1 TNFa inh -19.1.
For CCc1ccc(NC(=O)CCn2c(=O)oc3ccccc32)cc1 the results were S1P2 ag -6.2, S1P2 blocker 8.1 and HUVEC tox TNFa 100.0*.
For Cc1ccc2[nH]c3c(N4CCN(Cc5ccc6c(c5)OCO6)CC4)ncnc3c2c1 the results were cytoskel mod -24.4, E-sel TNF inh 18.1, S1P2 ag -6.3, S1P2 blocker 69.4*, HUVEC tox TNFa 7.5 and VCAM1 TNFa inh -1.1.
Cc1ccc(NC(=O)CCn2c(=O)oc3ccccc32)cc1 was read as cytoskel mod 35.2, S1P2 ag -6.6, S1P2 blocker -10.7, HUVEC tox TNFa -30.1 and VCAM1 TNFa inh 9.1.
`CCOc1ccc(S(=O)(=O)NCc2ccc(OC)cc2)c2cccnc12` gave E-sel TNF inh -10.8.
Screening Cc1cc(C)c(S(=O)(=O)N2CCC(C(=O)NCc3ccc(Cl)cc3Cl)CC2)c(C)c1 returned E-sel TNF inh 10.1, S1P2 ag -2.9, S1P2 blocker 18.1, HUVEC tox TNFa -11.0 and VCAM1 TNFa inh -4.2.
For Cc1cc2c(cc(C(=O)OCC(=O)NCc3cccs3)n2C(C)C)o1 the results were cytoskel mod -4.3, E-sel TNF inh -29.4, S1P2 ag -2.7, S1P2 blocker -3.4, HUVEC tox TNFa 15.9 and VCAM1 TNFa inh 36.0.
For COC(=O)c1ccccc1NC(=O)Cn1c(-c2nonc2N)nc2ccccc21 the results were cytoskel mod 17.9, E-sel TNF inh -15.8, S1P2 ag 1.9, S1P2 blocker -14.4, HUVEC tox TNFa 43.8 and VCAM1 TNFa inh 78.7*.
`O=C(c1cc(Cl)c(=O)n(Cc2ccc(Cl)cc2)c1)N1CCOCC1` gave cytoskel mod 6.8, E-sel TNF inh 18.7, S1P2 ag -1.6, S1P2 blocker 1.5, HUVEC tox TNFa 2.0 and VCAM1 TNFa inh -2.1.
Cc1ccc(-c2nnc(-c3cccc(NC(=O)c4cccs4)c3)o2)cc1 was read as cytoskel mod -4.8, E-sel TNF inh 39.8, S1P2 ag -0.1, S1P2 blocker -3.9, HUVEC tox TNFa -7.7 and VCAM1 TNFa inh 18.2.
CCC(C)c1ccc(NC(=S)NN2CCOCC2)cc1 (stereo unspecified) was read as E-sel TNF inh -17.4.
`COc1ccccc1NC(=O)CSc1nnc2ccc(-c3cccnc3)nn12` gave E-sel TNF inh 82.0*.
N=c1sccn1CC(=O)NCCc1ccc(Cl)cc1 was read as cytoskel mod -0.2, E-sel TNF inh 80.8*, S1P2 ag -5.5, S1P2 blocker -16.6, HUVEC tox TNFa -0.4 and VCAM1 TNFa inh -10.8.
`O=C1c2ccccc2C(=O)c2c1cccc2N1CCOCC1` gave cytoskel mod 3.5, E-sel TNF inh -5.4, S1P2 ag 22.1*, S1P2 blocker -22.4, HUVEC tox TNFa -11.2 and VCAM1 TNFa inh 10.6.

Assay outcomes as filed in PubChem.
